# Key:
# Experiment in all cases: DAPPL (digital affinity profiling via proximity ligation, sequencing); 10 mM Tris-HCl pH 7.5, 50 mM NaCl, 1 mM DTT, 4% glycerol, room temperature, 30 min; GST-TFs on glutathione beads, 16-mer random dsDNA library, 0.1% formaldehyde crosslink after washing; high values mean tight binding
# Details in all cases: protein: recombinant; tags: N-terminal GST; dsDNA, one strand shown
# ELK4 = biological target: T1, ELK4 (Homo sapiens, UniProt P28324-2 1-405)
# T1 sequence: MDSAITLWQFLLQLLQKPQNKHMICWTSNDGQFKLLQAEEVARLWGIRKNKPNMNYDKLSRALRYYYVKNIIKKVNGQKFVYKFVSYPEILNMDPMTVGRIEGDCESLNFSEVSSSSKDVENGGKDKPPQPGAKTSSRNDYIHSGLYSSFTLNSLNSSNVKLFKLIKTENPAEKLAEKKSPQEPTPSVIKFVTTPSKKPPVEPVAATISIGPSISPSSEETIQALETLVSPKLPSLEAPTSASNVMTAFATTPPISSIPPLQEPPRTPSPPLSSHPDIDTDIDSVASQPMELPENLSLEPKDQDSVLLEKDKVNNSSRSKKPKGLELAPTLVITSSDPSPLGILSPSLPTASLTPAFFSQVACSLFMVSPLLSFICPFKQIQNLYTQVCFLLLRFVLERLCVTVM
# In short: (§1)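 Human transcription factors fused to GST were expressed in yeast, captured on glutathione beads, given DNA barcodes and pooled with a GST-only negative control. Pools were incubated with 200 nmole of a 16-mer random double-stranded DNA library in Tris/NaCl/DTT/glycerol buffer at room temperature for 30 min. They were then washed, crosslinked with 0.1% formaldehyde, proximity-ligated (BsaI/T4 ligase, 1 h, 37 °C), PCR-amplified and sequenced on an Illumina NextSeq500. Binding signal is each 6-mer's read frequency for a factor divided by its frequency for the GST control.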
# ETV2 = biological target: T2, ETV2 (Homo sapiens, UniProt O00321 1-342)
# T2 sequence: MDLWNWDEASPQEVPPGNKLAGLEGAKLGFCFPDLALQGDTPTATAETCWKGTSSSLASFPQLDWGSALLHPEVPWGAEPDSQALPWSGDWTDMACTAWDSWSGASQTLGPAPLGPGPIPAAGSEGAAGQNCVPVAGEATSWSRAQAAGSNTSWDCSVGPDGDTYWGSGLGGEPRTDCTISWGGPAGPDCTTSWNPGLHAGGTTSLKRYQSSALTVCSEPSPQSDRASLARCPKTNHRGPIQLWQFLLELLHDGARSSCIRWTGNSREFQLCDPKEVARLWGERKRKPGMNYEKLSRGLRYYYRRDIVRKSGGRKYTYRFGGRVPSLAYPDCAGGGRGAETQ
# In short: as §1
# ELF3 = biological target: T3, ELF3 (Homo sapiens, UniProt P78545 1-371)
# T3 sequence: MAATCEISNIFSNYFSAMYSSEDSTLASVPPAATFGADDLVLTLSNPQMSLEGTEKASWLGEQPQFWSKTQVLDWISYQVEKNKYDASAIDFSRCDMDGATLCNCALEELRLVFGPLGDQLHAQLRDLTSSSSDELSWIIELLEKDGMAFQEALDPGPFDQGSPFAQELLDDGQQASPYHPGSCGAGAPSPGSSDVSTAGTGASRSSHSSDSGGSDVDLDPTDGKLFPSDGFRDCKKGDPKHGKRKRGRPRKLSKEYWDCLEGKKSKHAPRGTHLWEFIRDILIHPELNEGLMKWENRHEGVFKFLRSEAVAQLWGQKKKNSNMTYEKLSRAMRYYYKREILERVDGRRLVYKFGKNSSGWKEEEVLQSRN
# In short: as §1
# ETV1 = ETV1 (Homo sapiens, UniProt P50549 1-477)
# In short: as §1
# ERF = biological target: T4, ERF (Homo sapiens, UniProt P50548 1-548)
# T4 sequence: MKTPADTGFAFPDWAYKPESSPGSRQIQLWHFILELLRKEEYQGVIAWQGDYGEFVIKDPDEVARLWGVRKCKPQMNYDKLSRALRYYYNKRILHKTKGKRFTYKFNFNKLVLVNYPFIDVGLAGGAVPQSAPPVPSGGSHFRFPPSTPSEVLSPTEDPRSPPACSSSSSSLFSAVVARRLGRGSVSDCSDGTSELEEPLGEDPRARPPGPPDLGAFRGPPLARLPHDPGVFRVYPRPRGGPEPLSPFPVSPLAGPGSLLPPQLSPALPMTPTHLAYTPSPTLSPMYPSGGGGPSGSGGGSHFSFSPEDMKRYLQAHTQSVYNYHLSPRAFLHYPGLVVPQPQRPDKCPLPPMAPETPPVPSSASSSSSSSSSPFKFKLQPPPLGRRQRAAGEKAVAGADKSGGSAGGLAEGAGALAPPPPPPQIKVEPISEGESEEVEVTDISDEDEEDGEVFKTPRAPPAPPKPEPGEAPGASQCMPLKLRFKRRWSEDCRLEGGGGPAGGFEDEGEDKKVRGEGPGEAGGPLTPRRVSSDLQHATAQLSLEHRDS
# In short: as §1
# ETV3L = biological target: T5, ETV3L (Homo sapiens, UniProt Q6ZN32 1-361)
# T5 sequence: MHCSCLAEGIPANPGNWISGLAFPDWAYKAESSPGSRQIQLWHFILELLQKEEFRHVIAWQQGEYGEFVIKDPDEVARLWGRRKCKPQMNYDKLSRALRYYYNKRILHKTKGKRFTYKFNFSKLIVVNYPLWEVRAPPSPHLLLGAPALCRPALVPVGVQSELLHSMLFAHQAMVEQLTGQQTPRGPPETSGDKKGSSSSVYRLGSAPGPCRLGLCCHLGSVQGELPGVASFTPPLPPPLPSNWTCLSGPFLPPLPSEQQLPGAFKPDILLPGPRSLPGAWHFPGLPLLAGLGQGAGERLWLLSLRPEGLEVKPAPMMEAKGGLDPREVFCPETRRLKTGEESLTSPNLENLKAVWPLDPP
# In short: as §1
# ETS2 = biological target: T6, ETS2 (Homo sapiens, UniProt P15036 1-469)
# T6 sequence: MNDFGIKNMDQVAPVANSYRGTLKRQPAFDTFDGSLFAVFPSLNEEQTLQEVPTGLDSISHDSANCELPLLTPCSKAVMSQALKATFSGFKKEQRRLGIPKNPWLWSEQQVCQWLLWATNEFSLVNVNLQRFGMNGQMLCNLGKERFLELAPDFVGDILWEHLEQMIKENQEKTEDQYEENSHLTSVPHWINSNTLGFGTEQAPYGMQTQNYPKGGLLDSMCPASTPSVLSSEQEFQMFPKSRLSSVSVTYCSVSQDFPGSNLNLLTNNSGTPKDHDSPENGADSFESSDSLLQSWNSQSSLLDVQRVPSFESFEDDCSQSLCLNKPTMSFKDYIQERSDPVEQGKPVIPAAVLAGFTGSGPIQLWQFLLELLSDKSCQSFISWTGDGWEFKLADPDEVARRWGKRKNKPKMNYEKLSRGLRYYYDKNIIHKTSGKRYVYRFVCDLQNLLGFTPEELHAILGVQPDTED
# In short: as §1
# ETV7 = biological target: T7, ETV7 (Homo sapiens, UniProt Q9Y603 1-341)
# T7 sequence: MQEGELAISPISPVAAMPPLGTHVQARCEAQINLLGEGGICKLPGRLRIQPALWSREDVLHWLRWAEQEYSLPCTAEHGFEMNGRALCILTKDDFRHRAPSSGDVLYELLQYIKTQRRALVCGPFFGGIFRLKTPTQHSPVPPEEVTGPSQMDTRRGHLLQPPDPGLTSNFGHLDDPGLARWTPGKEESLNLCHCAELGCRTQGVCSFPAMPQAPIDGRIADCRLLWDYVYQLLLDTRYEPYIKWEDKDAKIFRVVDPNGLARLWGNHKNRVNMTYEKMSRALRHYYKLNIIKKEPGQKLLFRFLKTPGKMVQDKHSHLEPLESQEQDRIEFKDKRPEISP
# In short: as §1
# ETV3 = biological target: T8, ETV3 (Homo sapiens, UniProt P41162-2 1-143)
# T8 sequence: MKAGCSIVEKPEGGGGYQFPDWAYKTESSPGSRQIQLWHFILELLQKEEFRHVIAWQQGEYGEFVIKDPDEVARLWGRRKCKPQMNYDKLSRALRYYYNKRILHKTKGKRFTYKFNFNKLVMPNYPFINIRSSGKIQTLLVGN
# In short: as §1
# ETV6 = ETV6 (Homo sapiens, UniProt P41212 1-452)
# In short: as §1
# ETV1, sequence (P50549 whole entry): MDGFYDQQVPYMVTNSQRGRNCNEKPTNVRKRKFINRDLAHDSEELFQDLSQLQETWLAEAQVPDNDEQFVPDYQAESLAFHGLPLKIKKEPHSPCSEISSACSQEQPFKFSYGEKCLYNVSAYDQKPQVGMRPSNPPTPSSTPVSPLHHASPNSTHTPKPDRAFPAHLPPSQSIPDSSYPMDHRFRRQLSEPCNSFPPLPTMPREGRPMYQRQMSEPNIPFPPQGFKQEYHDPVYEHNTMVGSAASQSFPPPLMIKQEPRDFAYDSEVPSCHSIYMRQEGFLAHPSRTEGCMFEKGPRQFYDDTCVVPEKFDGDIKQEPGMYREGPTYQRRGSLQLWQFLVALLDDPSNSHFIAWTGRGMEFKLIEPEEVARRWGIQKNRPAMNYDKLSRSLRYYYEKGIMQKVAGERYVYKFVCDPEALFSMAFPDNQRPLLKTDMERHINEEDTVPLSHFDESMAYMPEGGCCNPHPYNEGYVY
# ETV6, sequence (P41212 whole entry): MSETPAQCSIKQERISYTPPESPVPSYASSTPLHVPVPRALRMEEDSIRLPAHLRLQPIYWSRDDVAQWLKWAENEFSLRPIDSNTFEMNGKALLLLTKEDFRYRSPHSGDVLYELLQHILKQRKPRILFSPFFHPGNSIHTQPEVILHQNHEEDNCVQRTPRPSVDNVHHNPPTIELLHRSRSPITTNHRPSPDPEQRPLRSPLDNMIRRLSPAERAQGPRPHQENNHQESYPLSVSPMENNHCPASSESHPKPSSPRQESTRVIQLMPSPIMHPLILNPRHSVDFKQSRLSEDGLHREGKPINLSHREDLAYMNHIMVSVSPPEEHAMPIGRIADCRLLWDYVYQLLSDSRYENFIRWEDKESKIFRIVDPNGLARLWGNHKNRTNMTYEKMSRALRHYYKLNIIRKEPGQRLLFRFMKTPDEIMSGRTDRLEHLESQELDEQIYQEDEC
sequence,measurement,setting,value
GCTGGT,binding signal,ELK4,"1.45 fold enrichment (6-mer frequency, TF over GST control)"
same,binding signal,ETV2,"1.1 fold enrichment (6-mer frequency, TF over GST control)"
same,binding signal,ELF3,"1.16 fold enrichment (6-mer frequency, TF over GST control)"
same,binding signal,ETV1,"1.02 fold enrichment (6-mer frequency, TF over GST control)"
same,binding signal,ERF,"1.14 fold enrichment (6-mer frequency, TF over GST control)"
same,binding signal,ETV3L,"1.19 fold enrichment (6-mer frequency, TF over GST control)"
same,binding signal,ETS2,"1.17 fold enrichment (6-mer frequency, TF over GST control)"
same,binding signal,ETV7,"1.17 fold enrichment (6-mer frequency, TF over GST control)"
same,binding signal,ETV3,"1.29 fold enrichment (6-mer frequency, TF over GST control)"
same,binding signal,ETV6,"1.13 fold enrichment (6-mer frequency, TF over GST control)"
